Laboratory results from the supplement of paper PMC11732987, “Enantioselective OTUD7B fragment discovery through chemoproteomics screening and high-throughput optimisation” (Communications Chemistry, 2025).

Legend:
Assay in all cases: log2 ratio of Biotin-Ahx-Ub-VS probe labelling (fragment/DMSO); higher = less target engagement (more negative = stronger competition), active = hit call of the paper (q ≤ 0.05, log2 ratio ≤ -1)
Conditions in all cases: compound concentration: 200 uM; treatment time: 3 h
[1] = target: USP9X (UniProt Q93008)
USP9X, sequence (Q93008 whole entry, the tested form may be a part): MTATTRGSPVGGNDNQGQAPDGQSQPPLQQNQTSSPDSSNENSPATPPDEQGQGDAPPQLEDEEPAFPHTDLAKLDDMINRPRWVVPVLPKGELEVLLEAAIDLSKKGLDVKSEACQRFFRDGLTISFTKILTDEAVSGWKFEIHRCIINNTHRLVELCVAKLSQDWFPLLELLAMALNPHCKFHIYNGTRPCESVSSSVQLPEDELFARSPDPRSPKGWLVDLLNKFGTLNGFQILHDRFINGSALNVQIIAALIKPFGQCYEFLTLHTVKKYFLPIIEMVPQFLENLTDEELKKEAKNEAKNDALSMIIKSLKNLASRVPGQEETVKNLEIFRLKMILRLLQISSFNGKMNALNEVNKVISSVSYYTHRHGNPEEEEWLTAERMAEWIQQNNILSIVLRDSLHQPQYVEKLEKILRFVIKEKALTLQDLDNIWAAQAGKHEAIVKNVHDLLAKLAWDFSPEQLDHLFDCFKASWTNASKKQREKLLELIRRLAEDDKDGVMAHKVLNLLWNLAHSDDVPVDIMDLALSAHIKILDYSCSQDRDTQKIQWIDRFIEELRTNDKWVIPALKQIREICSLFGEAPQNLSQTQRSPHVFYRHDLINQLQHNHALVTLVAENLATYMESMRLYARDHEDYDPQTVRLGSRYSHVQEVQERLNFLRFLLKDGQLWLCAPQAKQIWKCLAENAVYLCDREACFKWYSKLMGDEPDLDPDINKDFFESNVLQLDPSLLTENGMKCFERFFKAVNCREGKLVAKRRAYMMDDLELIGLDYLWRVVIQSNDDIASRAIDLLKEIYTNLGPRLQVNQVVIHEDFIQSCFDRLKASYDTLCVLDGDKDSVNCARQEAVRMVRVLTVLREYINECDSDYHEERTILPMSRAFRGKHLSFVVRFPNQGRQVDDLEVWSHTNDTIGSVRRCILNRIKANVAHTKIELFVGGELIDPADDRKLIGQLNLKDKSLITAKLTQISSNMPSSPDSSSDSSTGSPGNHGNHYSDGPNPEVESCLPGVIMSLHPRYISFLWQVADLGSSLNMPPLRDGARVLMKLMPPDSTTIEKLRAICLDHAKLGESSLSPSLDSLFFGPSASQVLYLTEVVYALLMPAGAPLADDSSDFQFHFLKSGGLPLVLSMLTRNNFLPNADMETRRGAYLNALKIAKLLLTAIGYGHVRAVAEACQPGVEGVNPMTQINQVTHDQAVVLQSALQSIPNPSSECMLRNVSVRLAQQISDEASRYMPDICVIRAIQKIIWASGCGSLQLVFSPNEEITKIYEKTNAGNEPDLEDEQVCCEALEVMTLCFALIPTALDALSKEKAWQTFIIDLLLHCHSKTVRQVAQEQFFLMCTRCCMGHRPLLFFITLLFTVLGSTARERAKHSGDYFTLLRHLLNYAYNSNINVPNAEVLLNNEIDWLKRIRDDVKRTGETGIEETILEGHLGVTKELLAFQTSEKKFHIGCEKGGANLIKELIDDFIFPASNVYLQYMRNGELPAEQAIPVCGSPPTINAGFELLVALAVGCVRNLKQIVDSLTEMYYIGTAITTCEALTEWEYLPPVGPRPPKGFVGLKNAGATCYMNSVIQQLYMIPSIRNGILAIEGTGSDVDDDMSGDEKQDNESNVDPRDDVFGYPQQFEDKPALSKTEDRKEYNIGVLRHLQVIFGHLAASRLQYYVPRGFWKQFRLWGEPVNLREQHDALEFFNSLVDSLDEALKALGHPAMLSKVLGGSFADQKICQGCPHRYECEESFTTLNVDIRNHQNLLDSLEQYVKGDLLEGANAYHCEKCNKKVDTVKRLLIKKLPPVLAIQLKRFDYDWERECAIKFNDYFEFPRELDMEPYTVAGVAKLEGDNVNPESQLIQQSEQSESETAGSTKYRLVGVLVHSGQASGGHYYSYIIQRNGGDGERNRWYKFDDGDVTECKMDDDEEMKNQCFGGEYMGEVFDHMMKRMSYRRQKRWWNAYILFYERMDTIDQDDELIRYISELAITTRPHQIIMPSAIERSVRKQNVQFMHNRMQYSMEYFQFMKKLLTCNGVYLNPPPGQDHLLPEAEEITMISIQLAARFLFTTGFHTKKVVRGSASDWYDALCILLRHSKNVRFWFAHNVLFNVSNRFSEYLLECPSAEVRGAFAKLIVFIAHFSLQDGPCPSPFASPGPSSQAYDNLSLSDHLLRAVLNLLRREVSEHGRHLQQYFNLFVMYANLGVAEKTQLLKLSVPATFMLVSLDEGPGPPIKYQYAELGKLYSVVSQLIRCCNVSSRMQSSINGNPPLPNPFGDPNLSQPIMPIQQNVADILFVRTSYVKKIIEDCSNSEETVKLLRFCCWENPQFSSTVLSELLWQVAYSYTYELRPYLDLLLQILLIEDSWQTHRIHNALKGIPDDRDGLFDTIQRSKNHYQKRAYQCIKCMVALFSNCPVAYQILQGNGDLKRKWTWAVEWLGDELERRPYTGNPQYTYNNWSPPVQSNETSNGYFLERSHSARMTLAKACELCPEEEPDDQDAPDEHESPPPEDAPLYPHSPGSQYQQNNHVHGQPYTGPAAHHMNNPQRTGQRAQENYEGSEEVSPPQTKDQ
Outline: (§1)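 In triplicate, 495 µg of HEK293T lysate per sample was incubated with fragment at 200 µM or vehicle for 3 h. Biotin-Ahx-Ub-VS was then added to 0.5 µM final for 1 h, and labelled DUBs were captured with NeutrAvidin, digested with LysC and trypsin, and measured by diaPASEF LC-MS/MS. Data are average log2 fragment/vehicle ratios by unpaired t-test from global-median-normalised Spectronaut label-free quantities, restricted to proteins with ≥2 unique peptides.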

[2] = target: UniProt O00487
UniProt O00487, sequence (O00487 whole entry): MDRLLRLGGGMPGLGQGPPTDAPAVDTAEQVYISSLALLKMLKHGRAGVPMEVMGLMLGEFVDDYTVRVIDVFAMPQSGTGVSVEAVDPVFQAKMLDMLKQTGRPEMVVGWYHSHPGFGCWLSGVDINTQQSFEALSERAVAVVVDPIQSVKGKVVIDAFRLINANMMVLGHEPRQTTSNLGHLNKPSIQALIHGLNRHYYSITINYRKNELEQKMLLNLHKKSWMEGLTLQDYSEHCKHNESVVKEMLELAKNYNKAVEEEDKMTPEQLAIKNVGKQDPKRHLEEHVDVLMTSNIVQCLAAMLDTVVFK
Outline: as §1

[3] = target: UniProt O00507
Outline: as §1

[4] = target: UniProt P51784
UniProt P51784, sequence (P51784 whole entry): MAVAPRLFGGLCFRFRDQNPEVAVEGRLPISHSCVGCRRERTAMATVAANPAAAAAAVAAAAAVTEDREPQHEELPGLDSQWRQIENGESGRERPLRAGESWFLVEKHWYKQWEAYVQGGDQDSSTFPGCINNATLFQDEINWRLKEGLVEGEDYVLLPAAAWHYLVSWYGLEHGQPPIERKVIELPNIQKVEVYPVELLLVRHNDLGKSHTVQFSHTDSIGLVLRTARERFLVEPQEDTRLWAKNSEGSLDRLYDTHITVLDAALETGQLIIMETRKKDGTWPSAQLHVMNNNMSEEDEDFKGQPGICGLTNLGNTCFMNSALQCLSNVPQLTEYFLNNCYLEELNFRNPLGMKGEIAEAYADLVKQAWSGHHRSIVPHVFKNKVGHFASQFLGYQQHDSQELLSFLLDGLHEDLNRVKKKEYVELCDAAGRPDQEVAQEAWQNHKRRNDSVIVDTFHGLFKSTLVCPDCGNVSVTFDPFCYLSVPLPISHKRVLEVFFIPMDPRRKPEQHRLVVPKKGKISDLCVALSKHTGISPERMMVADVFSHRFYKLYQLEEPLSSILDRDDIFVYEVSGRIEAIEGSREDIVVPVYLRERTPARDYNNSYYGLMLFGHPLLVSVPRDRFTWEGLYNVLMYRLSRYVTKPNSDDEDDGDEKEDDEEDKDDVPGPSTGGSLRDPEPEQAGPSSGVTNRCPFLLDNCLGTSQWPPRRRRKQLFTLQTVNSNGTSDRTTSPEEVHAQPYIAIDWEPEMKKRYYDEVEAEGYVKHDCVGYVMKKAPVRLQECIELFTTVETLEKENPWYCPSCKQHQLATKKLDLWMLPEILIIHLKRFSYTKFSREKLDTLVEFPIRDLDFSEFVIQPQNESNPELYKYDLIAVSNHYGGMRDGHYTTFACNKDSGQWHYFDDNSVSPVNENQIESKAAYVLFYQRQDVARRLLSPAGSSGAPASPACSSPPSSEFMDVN
Outline: as §1

[5] = target: T1, UniProt Q5T2D3
T1 sequence (whole entry): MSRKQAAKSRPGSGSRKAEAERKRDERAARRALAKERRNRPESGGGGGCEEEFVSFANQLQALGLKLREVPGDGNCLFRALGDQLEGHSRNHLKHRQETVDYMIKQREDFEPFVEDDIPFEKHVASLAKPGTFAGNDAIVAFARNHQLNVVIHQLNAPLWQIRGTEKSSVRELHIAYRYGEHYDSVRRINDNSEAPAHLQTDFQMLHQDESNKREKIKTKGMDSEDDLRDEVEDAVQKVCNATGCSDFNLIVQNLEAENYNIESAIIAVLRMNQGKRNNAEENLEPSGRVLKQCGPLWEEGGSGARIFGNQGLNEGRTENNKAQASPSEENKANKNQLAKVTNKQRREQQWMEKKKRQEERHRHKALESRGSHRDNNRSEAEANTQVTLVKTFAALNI
Outline: as §1

[6] = target: T2, UniProt Q8TE49
T2 sequence (whole entry): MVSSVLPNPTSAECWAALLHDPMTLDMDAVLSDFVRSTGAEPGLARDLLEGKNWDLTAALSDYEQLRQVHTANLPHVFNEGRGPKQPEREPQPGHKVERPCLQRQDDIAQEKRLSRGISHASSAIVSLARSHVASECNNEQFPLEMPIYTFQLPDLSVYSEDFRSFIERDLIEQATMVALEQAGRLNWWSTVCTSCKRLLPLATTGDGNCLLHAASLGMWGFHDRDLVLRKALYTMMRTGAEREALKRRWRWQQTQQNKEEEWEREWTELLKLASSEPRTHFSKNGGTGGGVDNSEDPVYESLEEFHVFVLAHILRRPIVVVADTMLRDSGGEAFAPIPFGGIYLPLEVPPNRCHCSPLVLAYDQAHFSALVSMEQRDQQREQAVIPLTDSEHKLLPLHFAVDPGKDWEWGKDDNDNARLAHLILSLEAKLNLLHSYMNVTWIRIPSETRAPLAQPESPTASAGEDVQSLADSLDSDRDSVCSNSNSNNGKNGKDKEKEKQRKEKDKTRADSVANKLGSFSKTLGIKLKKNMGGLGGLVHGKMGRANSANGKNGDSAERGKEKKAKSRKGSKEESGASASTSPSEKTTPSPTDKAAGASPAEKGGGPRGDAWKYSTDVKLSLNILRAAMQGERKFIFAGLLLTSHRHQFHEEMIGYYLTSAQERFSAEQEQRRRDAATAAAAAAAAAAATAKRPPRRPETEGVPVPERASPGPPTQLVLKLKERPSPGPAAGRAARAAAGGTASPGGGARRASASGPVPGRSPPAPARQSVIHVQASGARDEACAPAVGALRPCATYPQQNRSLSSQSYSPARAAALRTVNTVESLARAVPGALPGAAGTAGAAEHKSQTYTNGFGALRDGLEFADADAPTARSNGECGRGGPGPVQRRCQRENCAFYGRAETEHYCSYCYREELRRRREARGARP
Outline: as §1

[7] = target: T3, UniProt Q9P2H5
T3 sequence (whole entry): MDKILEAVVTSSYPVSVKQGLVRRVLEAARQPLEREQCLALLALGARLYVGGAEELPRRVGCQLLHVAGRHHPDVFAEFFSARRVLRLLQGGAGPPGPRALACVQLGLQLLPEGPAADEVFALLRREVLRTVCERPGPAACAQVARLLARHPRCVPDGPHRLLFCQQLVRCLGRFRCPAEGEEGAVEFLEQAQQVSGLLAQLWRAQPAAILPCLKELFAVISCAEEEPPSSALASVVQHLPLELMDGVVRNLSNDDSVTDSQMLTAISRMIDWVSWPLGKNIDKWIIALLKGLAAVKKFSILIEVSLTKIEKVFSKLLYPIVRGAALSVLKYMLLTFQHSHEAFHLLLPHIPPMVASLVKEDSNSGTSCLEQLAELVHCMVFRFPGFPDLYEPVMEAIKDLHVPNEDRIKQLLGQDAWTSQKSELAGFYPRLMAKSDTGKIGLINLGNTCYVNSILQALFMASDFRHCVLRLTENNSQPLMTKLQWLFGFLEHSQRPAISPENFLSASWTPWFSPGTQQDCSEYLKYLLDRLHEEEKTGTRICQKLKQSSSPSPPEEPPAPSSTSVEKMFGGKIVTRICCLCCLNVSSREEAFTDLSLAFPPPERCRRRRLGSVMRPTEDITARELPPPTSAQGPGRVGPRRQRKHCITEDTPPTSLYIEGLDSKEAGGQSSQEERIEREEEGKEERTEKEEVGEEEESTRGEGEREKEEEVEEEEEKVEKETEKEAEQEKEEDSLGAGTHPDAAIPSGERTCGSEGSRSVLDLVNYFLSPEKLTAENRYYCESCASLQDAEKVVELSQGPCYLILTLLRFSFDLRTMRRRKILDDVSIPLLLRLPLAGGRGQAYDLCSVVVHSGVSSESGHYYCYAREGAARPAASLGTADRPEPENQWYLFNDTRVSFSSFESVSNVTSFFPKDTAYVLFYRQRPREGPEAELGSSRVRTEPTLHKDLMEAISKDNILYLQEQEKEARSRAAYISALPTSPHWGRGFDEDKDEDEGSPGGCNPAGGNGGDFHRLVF
Outline: as §1

[8] = target: T4, UniProt Q9UGI0
T4 sequence (whole entry): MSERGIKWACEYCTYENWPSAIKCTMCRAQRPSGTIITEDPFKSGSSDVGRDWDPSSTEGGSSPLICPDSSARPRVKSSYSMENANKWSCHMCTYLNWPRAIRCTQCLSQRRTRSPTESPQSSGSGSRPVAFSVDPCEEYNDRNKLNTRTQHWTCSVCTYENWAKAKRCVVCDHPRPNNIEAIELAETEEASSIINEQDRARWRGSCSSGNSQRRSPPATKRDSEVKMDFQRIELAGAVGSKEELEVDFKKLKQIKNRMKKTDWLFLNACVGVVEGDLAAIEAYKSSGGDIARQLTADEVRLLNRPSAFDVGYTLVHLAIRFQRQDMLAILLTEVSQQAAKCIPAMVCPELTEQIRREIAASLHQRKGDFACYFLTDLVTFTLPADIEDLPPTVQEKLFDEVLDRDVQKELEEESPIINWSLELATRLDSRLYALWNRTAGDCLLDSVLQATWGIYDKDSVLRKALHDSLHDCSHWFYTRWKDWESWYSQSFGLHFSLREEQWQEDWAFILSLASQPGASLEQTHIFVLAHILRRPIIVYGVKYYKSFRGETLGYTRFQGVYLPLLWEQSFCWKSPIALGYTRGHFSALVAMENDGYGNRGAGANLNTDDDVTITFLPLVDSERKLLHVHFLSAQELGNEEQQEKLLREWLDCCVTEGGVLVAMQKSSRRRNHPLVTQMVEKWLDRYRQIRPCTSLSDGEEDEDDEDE
Outline: as §1

[9] = target: T5, YOD1 (UniProt Q5VVQ6)
T5 sequence (whole entry): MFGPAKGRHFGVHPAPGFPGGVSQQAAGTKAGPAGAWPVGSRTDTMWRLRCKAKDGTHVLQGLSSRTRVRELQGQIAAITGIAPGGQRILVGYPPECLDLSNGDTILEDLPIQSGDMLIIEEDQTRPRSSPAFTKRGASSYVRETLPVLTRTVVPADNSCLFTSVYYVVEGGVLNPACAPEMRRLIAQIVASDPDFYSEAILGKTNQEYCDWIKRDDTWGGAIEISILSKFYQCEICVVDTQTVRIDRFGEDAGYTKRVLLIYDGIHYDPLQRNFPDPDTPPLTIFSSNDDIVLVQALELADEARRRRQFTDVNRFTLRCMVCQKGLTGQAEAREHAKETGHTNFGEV
Outline: as §1

Measured: log2 ratio of Biotin-Ahx-Ub-VS probe labelling

Cl.O=C(CCl)N1CCC(Cc2nccs2)C1 (centres undefined)
inactive: [1] -0.186 | [2] -0.1 | [3] -0.185 | [4] 0.0118 | [5] -0.239 | [6] -0.308 | [7] -0.239 | [8] -0.507 | [9] -0.104
